Test results published in PubChem BioAssay.
For some assays here: Entries with a potency or affinity are not part of this list. Active and inactive are the calls of the source. Unless noted, the rule behind the calls is not given here.

Assays:
[1] = antimalarial activity against Dd2 strain (AID 2302;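 active = growth inhibition above 50% at the single 2 µM test dose, taken to imply half-maximal potency below 2 µM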;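 note: 0% = DMSO untreated growth and 100% = chloroquine plus artemisinin killed control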); conditions: P. falciparum Dd2 in RBCs, LDH growth readout, 72 h; at 2 µM; hits give high values
[2] = human hepatoma cell viability loss – ATP luminescence, cytotoxicity control for P. falciparum antimalarial project, primary screen (AID 2303;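 active = inhibition above 50%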;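 note: 0% = DMSO wells and 100% = digitonin-killed cells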); conditions: HepG2 viability, 24-48 h, at 10 µM, hits give high values
[3] = target: L-lactate dehydrogenase (Plasmodium falciparum (isolate CDC / Honduras)) (UniProt Q27743); assay: PfLDH activity inhibition – cell lysate, 3D7 strain, counter-screen for P. falciparum growth inhibition project (AID 2304);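 note: 0% = vehicle and 100% = reference inhibitor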; conditions: P. falciparum 3D7 crude extract, LDH APAD/NBT absorbance; at 2 µM; hits give high values
[4] = inhibition of 3D7 malaria parasite growth – strain 3D7 (AID 2306);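 note: 0% = DMSO wells and 100% = chloroquine plus artemisinin control wells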; conditions: P. falciparum 3D7 erythrocytic growth, LDH absorbance, 72 h; at 2 µM; hits give high values
[5] = target: Calcium-dependent protein kinase 1 (Plasmodium falciparum (isolate 3D7)) (UniProt P62344); assay: PfCDPK1 kinase inhibitors, biochemical, TCAMS library (AID 1159585; cut-off not given, nearly all actives have IC50 up to about 0.98 µM;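 note: inhibitors leave more ATP so luminescence rises with inhibition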); conditions: recombinant PfCDPK1, Kinase-Glo ATP depletion luminescence
[6] = target: Plasmodium falciparum protein kinase 6 (PK6, PF3D7_1337100) (UniProt Q8IDW1); assay: PfPK6 kinase inhibitors, biochemical, TCAMS library (AID 1159586); conditions: recombinant PfPK6, Kinase-Glo ATP depletion luminescence
[7] = target: Protein kinase 7 (PK7), Plasmodium falciparum 3D7 (PF3D7_0213400) (UniProt Q7YTF7); assay: inhibition of Plasmodium PK7 catalytic activity – biochemical, TCAMS antimalarial set, Kinase-Glo luminescence (AID 1159587); conditions: recombinant PfPK7, Kinase-Glo ATP depletion luminescence
[8] = target: Calcium-dependent protein kinase 4 (Plasmodium falciparum (isolate 3D7)) (UniProt Q8IBS5); assay: PfCDPK4 kinase inhibitors, biochemical, TCAMS library (AID 1159588; cut-off not given, nearly all actives have IC50 up to about 0.91 µM); conditions: recombinant PfCDPK4, Kinase-Glo ATP depletion luminescence
Calcium-dependent protein kinase 4 (Plasmodium falciparum (isolate 3D7)), sequence (Q8IBS5 whole entry, looked up): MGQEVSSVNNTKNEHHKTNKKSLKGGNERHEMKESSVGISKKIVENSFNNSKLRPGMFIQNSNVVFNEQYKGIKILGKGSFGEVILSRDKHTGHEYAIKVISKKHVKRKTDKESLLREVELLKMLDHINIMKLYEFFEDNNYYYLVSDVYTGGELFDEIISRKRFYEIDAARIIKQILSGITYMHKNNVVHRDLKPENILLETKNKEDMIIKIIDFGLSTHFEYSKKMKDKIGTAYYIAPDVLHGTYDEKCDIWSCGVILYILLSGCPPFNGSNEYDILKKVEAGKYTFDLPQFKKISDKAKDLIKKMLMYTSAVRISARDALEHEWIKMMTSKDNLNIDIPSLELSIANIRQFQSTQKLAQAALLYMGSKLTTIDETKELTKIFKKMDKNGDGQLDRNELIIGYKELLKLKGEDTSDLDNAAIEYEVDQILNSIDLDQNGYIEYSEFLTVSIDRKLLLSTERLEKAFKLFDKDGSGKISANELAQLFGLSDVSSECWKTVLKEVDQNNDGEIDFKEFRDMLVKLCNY

Plasmodium falciparum protein kinase 6 (PK6, PF3D7_1337100), sequence (Q8IDW1 1-305): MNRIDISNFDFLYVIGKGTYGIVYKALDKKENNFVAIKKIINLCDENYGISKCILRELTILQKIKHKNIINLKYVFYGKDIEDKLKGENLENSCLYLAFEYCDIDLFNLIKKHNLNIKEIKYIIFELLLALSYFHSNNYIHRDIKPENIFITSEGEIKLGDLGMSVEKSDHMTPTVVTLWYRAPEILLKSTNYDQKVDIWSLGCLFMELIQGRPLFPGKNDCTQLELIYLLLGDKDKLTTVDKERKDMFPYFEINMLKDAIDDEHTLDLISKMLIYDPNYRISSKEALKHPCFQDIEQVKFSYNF
L-lactate dehydrogenase (Plasmodium falciparum (isolate CDC / Honduras)), sequence (Q27743 whole entry, looked up): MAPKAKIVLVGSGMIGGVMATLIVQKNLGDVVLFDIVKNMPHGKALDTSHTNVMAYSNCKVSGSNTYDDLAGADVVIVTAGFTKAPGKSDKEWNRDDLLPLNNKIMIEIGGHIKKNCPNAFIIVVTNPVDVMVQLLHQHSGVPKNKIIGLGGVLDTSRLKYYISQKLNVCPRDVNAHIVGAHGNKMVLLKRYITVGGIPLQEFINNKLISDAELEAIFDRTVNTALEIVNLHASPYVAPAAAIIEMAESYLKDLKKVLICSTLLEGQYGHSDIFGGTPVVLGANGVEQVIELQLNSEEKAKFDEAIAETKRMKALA
Calcium-dependent protein kinase 1 (Plasmodium falciparum (isolate 3D7)), sequence (P62344 whole entry, looked up): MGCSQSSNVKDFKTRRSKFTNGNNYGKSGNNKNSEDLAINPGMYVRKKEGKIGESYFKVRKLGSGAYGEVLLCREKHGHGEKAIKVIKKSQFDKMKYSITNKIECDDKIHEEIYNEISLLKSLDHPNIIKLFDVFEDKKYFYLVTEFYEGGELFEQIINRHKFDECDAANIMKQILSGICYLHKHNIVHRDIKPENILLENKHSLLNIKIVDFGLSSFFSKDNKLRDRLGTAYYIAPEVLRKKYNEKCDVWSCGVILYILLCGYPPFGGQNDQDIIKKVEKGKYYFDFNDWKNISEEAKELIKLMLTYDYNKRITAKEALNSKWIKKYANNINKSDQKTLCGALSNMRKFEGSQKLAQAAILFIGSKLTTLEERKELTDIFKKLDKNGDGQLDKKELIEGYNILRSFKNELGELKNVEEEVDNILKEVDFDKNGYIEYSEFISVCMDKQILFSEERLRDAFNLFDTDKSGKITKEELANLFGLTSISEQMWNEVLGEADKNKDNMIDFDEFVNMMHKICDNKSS
Protein kinase 7 (PK7), Plasmodium falciparum 3D7 (PF3D7_0213400), sequence (Q7YTF7 1-343): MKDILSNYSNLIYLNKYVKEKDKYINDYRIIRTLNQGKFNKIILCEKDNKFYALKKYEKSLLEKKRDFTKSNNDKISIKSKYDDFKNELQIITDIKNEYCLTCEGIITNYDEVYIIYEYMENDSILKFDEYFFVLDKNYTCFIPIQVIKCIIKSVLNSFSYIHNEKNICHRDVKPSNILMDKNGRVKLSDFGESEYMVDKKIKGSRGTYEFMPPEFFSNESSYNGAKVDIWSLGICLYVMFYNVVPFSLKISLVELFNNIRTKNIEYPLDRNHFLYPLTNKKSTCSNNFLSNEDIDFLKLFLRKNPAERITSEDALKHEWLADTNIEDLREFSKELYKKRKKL

O=S(=O)(/C=C/c1ccccc1)N(Cc1ccc(-c2ccc(CNCCc3ccccc3)cc2)cc1)CC1CCCCN1 (stereo not given)
inactive: inhibition [3] -2% | outcome [5] | outcome [6] | outcome [7] | outcome [8]
active: growth inhibition [1] 96% | inhibition [2] 99% | growth inhibition [4] 100%

CCN(Cc1ccc(-c2ccc(C(F)(F)F)cc2)cc1)C(=O)Cn1c(SCc2cccc(F)c2F)cc(=O)c2cc(CN3CCCCC3)ccc21
active: growth inhibition [1] 50% | inhibition [2] 95% | growth inhibition [4] 101%
inactive: inhibition [3] 2% | outcome [5] | outcome [6] | outcome [7] | outcome [8]

COc1ccc(S(=O)(=O)NC2CCN(CCCOc3ccnc4cc(Cl)ccc34)C2)cc1OC (stereo not given)
inactive: inhibition [2] 8% | inhibition [3] 1% | outcome [5] | outcome [6] | outcome [7] | outcome [8]
active: growth inhibition [1] 56% | growth inhibition [4] 91%

O=C(Nc1cccc(OC2CCN(Cc3ccccc3)CC2)c1)Nc1cccc([N+](=O)[O-])c1
inactive: growth inhibition [1] 48% | inhibition [2] 10% | inhibition [3] 0% | outcome [5] | outcome [6] | outcome [7] | outcome [8]
active: growth inhibition [4] 101%

O=C(NCc1ccccc1)O[C@@H]1CNCC[C@H]1c1ccc(C(O)Cc2ccccc2)cc1 (stereo not given in full)
inactive: growth inhibition [1] 5% | inhibition [2] 8% | inhibition [3] 4% | outcome [5] | outcome [6] | outcome [7] | outcome [8]
active: growth inhibition [4] 87%

OC(c1ccc(Cl)cc1)(c1ccc(Cl)cc1)C(c1ccc(Cl)cc1)n1ccnc1 (stereo not given)
active: growth inhibition [1] 100% | growth inhibition [4] 101%
inactive: inhibition [2] 15% | inhibition [3] -3% | outcome [5] | outcome [6] | outcome [7] | outcome [8]

CCCCCCCc1c(C)[nH]c2ccccc2c1=O
active: growth inhibition [1] 96% | growth inhibition [4] 98%
inactive: inhibition [2] -14% | inhibition [3] -7% | outcome [5] | outcome [6] | outcome [7] | outcome [8]

COc1ccc(C=NNc2cc(C)nc3ccccc23)c(OC)c1
active: growth inhibition [1] 94% | growth inhibition [4] 101%
inactive: inhibition [2] 24% | inhibition [3] -2% | outcome [5] | outcome [6] | outcome [7] | outcome [8]

O=C(NCC1CC1)C1CCN(C(c2ccc(Cl)cc2)c2ccc(Cl)cc2)CC1
inactive: inhibition [2] 3% | inhibition [3] 1% | outcome [5] | outcome [6] | outcome [7] | outcome [8]
active: growth inhibition [1] 95% | growth inhibition [4] 99%

CC(=O)Nc1ncc(C(=O)Nc2cccc(-c3ccc(-c4nc5c(C)cccc5[nH]4)cc3)c2)s1
active: growth inhibition [1] 78% | inhibition [2] 69% | growth inhibition [4] 101%
inactive: inhibition [3] 3% | outcome [5] | outcome [6] | outcome [7] | outcome [8]

CN(CCCCCN1CCC(NC(=O)Nc2ccc(Oc3ccccc3)cc2)C1)C(=O)/C=C/c1ccc(Cl)c(Cl)c1 (stereo not given)
active: inhibition [2] 50% | growth inhibition [4] 98%
inactive: growth inhibition [1] 14% | inhibition [3] -2% | outcome [5] | outcome [6] | outcome [7] | outcome [8]

O=[N+]([O-])c1cccc(CNCC2CCN(CCc3ccccc3)CC2)c1
inactive: growth inhibition [1] 11% | inhibition [2] 15% | inhibition [3] -6% | outcome [5] | outcome [6] | outcome [7] | outcome [8]
active: growth inhibition [4] 98%

CN(C)Cc1cccc(-c2ccc3ccnc(N)c3c2)c1
inactive: inhibition [2] 21% | inhibition [3] 3% | outcome [5] | outcome [6] | outcome [7] | outcome [8]
active: growth inhibition [1] 74% | growth inhibition [4] 99%

O=C(N[C@@H](Cc1ccccc1)[C@H](O)CNC1CCc2ccccc2C1)c1cc(C2CCCC2)cc(N2CCCC2=O)c1 (stereo not given in full)
inactive: inhibition [2] 23% | inhibition [3] -4% | outcome [5] | outcome [6] | outcome [7] | outcome [8]
active: growth inhibition [1] 76% | growth inhibition [4] 99%

CC(C)(CNC(=O)/C=C/c1ccc(C(F)(F)F)cc1)CNc1cc(=O)c2ccccc2[nH]1
inactive: growth inhibition [1] 27% | inhibition [2] -1% | inhibition [3] -6% | outcome [5] | outcome [6] | outcome [7] | outcome [8]
active: growth inhibition [4] 95%

COc1ccc(C=CC(=O)NC(=O)c2ccccc2OC(=O)c2ccccc2)cc1OC
active: growth inhibition [1] 90% | growth inhibition [4] 87%
inactive: inhibition [2] 12% | inhibition [3] 5% | outcome [5] | outcome [6] | outcome [7] | outcome [8]

CN(Cc1cccc(F)c1)C1CCN(c2cc(NC(=O)c3ccc(F)cc3)ccn2)C1 (stereo not given)
active: growth inhibition [4] 83%
inactive: growth inhibition [1] 14% | inhibition [2] 7% | inhibition [3] -3% | outcome [5] | outcome [6] | outcome [7] | outcome [8]

Cc1cc(C2CCN(CCCCNC(=O)c3ccc(NC(=O)c4ccc(Cl)cc4)cc3)CC2)c(C)cc1OCc1ccccn1
inactive: inhibition [2] 18% | inhibition [3] 3% | outcome [5] | outcome [6] | outcome [7] | outcome [8]
active: growth inhibition [1] 65% | growth inhibition [4] 96%

Fc1ccc(Nc2ccnc3cc(-c4cccc(CNCCN5CCOCC5)c4)ccc23)c(Cl)c1
active: growth inhibition [1] 99% | growth inhibition [4] 100%
inactive: inhibition [2] 26% | inhibition [3] -1% | outcome [5] | outcome [6] | outcome [7] | outcome [8]

Cc1cccc2[nH]c(-c3ccc(-c4cccc(NC(=O)Nc5ccc(Cl)cc5)c4)s3)nc12
inactive: inhibition [2] 25% | inhibition [3] -1% | outcome [5] | outcome [6] | outcome [7] | outcome [8]
active: growth inhibition [1] 52% | growth inhibition [4] 102%

O=C(Nc1ccc2c(c1)OCO2)c1cc(-c2cccnc2)nc2ccc(Cl)cc12
inactive: growth inhibition [1] 41% | inhibition [2] 9% | inhibition [3] -3% | outcome [5] | outcome [6] | outcome [7] | outcome [8]
active: growth inhibition [4] 89%

CCNc1cc(C(=O)N[C@@H](Cc2ccccc2)[C@H](O)CNCc2cc(OC)cc(OC)c2)cc(N2CCCC2=O)c1
inactive: inhibition [2] -7% | inhibition [3] 2% | outcome [5] | outcome [6] | outcome [7] | outcome [8]
active: growth inhibition [1] 75% | growth inhibition [4] 100%

CC(NC(=O)NC1CCC(CCN2CCCc3ccccc32)CC1)c1cccc2ccccc12 (stereo not given)
active: growth inhibition [1] 83% | growth inhibition [4] 90%
inactive: inhibition [2] -4% | inhibition [3] -1% | outcome [5] | outcome [6] | outcome [7] | outcome [8]

CCOC(=O)C1=C(C)NC2=C(C(=O)CC(C)(C)C2)C1c1ccc(Br)cc1 (stereo not given)
active: growth inhibition [1] 66% | growth inhibition [4] 90%
inactive: inhibition [2] 0% | inhibition [3] 2% | outcome [5] | outcome [6] | outcome [7] | outcome [8]

NC(N)=NN=C1C=Cc2cccc3cccc1c23
active: growth inhibition [4] 100%
inactive: growth inhibition [1] 49% | inhibition [2] 9% | inhibition [3] 1% | outcome [5] | outcome [6] | outcome [7] | outcome [8]

COc1cc(CNCCCCCCNCc2cc(OC)c3ccccc3c2OC)c(OC)c2ccccc12
active: inhibition [2] 99% | growth inhibition [4] 102%
inactive: growth inhibition [1] 40% | inhibition [3] -2% | outcome [5] | outcome [6] | outcome [7] | outcome [8]

CCn1ccc2c(N3CCCS3(=O)=O)cc(C(=O)N[C@@H](Cc3ccccc3)[C@H](O)CNC(C)(C)CCCC(C)C)cc21
active: growth inhibition [1] 98% | growth inhibition [4] 97%
inactive: inhibition [2] 8% | inhibition [3] 0% | outcome [5] | outcome [6] | outcome [7] | outcome [8]

CN(CC(=O)Nc1ccc(F)c(F)c1F)c1ncnc2sc(-c3ccccc3)cc12
inactive: growth inhibition [1] 34% | inhibition [2] 0% | inhibition [3] 2% | outcome [5] | outcome [6] | outcome [7] | outcome [8]
active: growth inhibition [4] 95%

COc1cc2nc(N3CC(C)N(C(=O)Cc4ccc(-c5ccccc5)cc4)C(C)C3)nc(N)c2cc1OC (stereo not given)
active: growth inhibition [4] 100%
inactive: growth inhibition [1] 12% | inhibition [2] 26% | inhibition [3] -5% | outcome [5] | outcome [6] | outcome [7] | outcome [8]

O=C(NCCCN1CCC(Cc2ccccc2)CC1)c1cc2c(Cl)nc3ccccc3c2s1
active: growth inhibition [4] 98%
inactive: growth inhibition [1] 40% | inhibition [2] 22% | inhibition [3] -3% | outcome [5] | outcome [6] | outcome [7] | outcome [8]

CCCCN(CCCC)Cc1cc2ccccc2cc1O
inactive: inhibition [2] 9% | inhibition [3] -6% | outcome [5] | outcome [6] | outcome [7] | outcome [8]
active: growth inhibition [1] 98% | growth inhibition [4] 100%

CCCc1cc(C(=O)N[C@@H](Cc2ccccc2)[C@H](O)CNC(C)C)c(F)c(N2CCCC2=O)c1
inactive: growth inhibition [1] 22% | inhibition [2] -2% | inhibition [3] 0% | outcome [5] | outcome [6] | outcome [7] | outcome [8]
active: growth inhibition [4] 90%

O=C(CSc1nc2ccccc2c(=O)n1CC1CCCO1)Nc1cc(C(F)(F)F)ccc1Cl (stereo not given)
active: growth inhibition [1] 95% | growth inhibition [4] 97%
inactive: inhibition [2] 12% | inhibition [3] -2% | outcome [5] | outcome [6] | outcome [7] | outcome [8]

Brc1ccc(Nc2nc(NCC3CCCO3)c3ccccc3n2)cc1 (stereo not given)
active: growth inhibition [1] 99% | growth inhibition [4] 100%
inactive: inhibition [2] 13% | inhibition [3] -3% | outcome [5] | outcome [6] | outcome [7] | outcome [8]

COc1c(OC)c(OC)c2ccccc2c1CCNCCCCNCCc1c(OC)c(OC)c(OC)c2ccccc12
inactive: inhibition [3] -3% | outcome [5] | outcome [6] | outcome [7] | outcome [8]
active: growth inhibition [1] 72% | inhibition [2] 100% | growth inhibition [4] 99%

COc1ccc(NC(=O)/C=C/c2ccc(Cl)c(Cl)c2)cc1N1CCN(C)CC1
active: growth inhibition [4] 90%
inactive: growth inhibition [1] 20% | inhibition [2] 23% | inhibition [3] -3% | outcome [5] | outcome [6] | outcome [7] | outcome [8]

O=C(c1cccc(-c2noc(C(F)(F)F)n2)c1)N1CCN(c2nsc3ccccc23)CC1
inactive: inhibition [2] 18% | inhibition [3] -2% | outcome [5] | outcome [6] | outcome [7] | outcome [8]
active: growth inhibition [1] 81% | growth inhibition [4] 90%

COc1cccc(CNC[C@@H](O)[C@H](Cc2ccccc2)NC(=O)c2cc(C3CCCC3)cc(N3CCCCS3(=O)=O)c2)c1
active: growth inhibition [1] 83% | growth inhibition [4] 96%
inactive: inhibition [2] 7% | inhibition [3] 4% | outcome [5] | outcome [6] | outcome [7] | outcome [8]

Cc1cc(N[C@@H](Cc2ccccc2)C(=O)NC2CCCC2)nc(NCC2CCCCC2)n1
active: growth inhibition [1] 96% | growth inhibition [4] 101%
inactive: inhibition [2] 18% | inhibition [3] 4% | outcome [5] | outcome [6] | outcome [7] | outcome [8]

COc1cc(C(=O)NCc2nn(CCN3CCC(N4CCCC4)CC3)cc2-c2ccc(Cl)c(Cl)c2)cc(OC)c1OC
active: growth inhibition [4] 97%
inactive: growth inhibition [1] -8% | inhibition [2] 16% | inhibition [3] -1% | outcome [5] | outcome [6] | outcome [7] | outcome [8]
